Measurements taken from PubChem BioAssay (Tox21).
Results filed as inconclusive are left out. Where a structure was tested more than once in an assay, its records may differ in their call. Activity calls are given as the source filed them. Unless noted, the call rests on the fitted dose curve; in most records, active means well fitted curve in the direction sought with a large enough effect in the repeat runs; inconclusive means weak or mixed curves; inactive means no such curve, though single readings can be large; an effect the other way counts as inactive or inconclusive.

Key:
[1] = qHTS assay to test for compound auto fluorescence at 535 nm (green) in HEK293 cells (AID 720680)
[2] = qHTS assay to test for compound auto fluorescence at 460 nm (blue) in HEK293 cell free culture (AID 720681)
Procedure, shortened: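 Test compounds were pinned into cell-free culture medium (DMEM with 10% FBS) and fluorescence was read directly at Ex/Em 405/460 nm. Signals were expressed as fluorescence equivalents of triamterene, with DMSO vehicle as control.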

[3] = qHTS assay to test for compound auto fluorescence at 535 nm (green) in HEK293 cell free culture (AID 720682)
Procedure, shortened: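 Green-label autofluorescence (485 nm excitation, 535 nm emission) measured on compound added to cell-free culture medium (DMEM, 10% FBS). Output is expressed relative to fluorescein.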

[4] = qHTS assay to test for compound auto fluorescence at 590 nm (red) in HEK293 cell free culture (AID 720683)
Procedure, shortened: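 Tox21 10K library compounds were pinned into cell-free DMEM with 10% FBS and fluorescence was read at excitation 540 nm. Activity is expressed as Rose Bengal sodium equivalency.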

[5] = qHTS assay to test for compound auto fluorescence at 590 nm (red) in HepG2 cell free culture (AID 720684)
Procedure, shortened: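 Red fluorescence (540 nm excitation, 590 nm emission) was measured after compound transfer into cell-free MEM supplemented with 10% FBS. Values are equivalencies against Rose Bengal sodium.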

[6] = qHTS assay to test for compound auto fluorescence at 460 nm (blue) in HepG2 cell free culture (AID 720685)
Procedure, shortened: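 Compound (23 nL) or DMSO pinned into cell-free MEM with 10% FBS; blue fluorescence read at 405/460 nm excitation/emission, expressed as auto-fluorescence equivalency to triamterene.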

[7] = qHTS assay to test for compound auto fluorescence at 535 nm (green) in HepG2 cell free culture (AID 720686)
[8] = biological target: Glucocorticoid receptor (Homo sapiens) (UniProt P04150); test: qHTS assay to identify small molecule agonists of the glucocorticoid receptor (GR) signaling pathway (AID 720691; active means well fitted activation curve with a large enough effect in the signal ratio in the repeat runs, not every such curve was filed as active; the % refers to the signal ratio)
Procedure, shortened: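 GR-bla HeLa cells (beta-lactamase reporter under glucocorticoid response element) were plated 4 h at 37 C/5% CO2, given compounds in DMSO, and incubated 18 h at 37 C. LiveBLAzer B/G FRET substrate was added for 2 h at room temperature, then fluorescence intensity read.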

[9] = biological target: Glucocorticoid receptor (Homo sapiens) (UniProt P04150); test: qHTS assay to identify small molecule antagonists of the glucocorticoid receptor (GR) signaling pathway (AID 720692; active means well fitted inhibition curve with a large enough effect in the signal ratio in the repeat runs, not every such curve was filed as active; the % refers to the signal ratio)
Procedure, shortened: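 GR-bla HeLa cells (beta-lactamase reporter under glucocorticoid response element) were pre-plated 4 h at 37 C, treated with compounds plus 5 nM dexamethasone (final) for 18 h, then read by LiveBLAzer B/G FRET fluorescence after 2 h.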

[10] = qHTS assay to identify small molecule antagonists of the glucocorticoid receptor (GR) signaling pathway - cell viability counter screen (AID 720693); further: nearly all actives have a fitted effect of over 55% in size
[11] = qHTS assay for identifying genotoxic compounds that show differential cytotoxicity against isogenic chicken DT40 cell lines with known DNA damage response pathways - wild type cell line (AID 743012); further: nearly all actives have a fitted effect of over 60% in size
Procedure, shortened: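 Parental DNA repair-proficient DT40 cells, 300 per well, were pre-incubated ~0.5 h at 37 C/5% CO2, pin-dosed with compounds in DMSO, then incubated 40 h. Viability was read as CellTiter-Glo luminescence after 30 min at room temperature.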

[12] = qHTS assay for identifying genotoxic compounds that show differential cytotoxicity against isogenic chicken DT40 cell lines with known DNA damage response pathways - Rev3 mutant cell line (AID 743014); further: nearly all actives have a fitted effect of over 55% in size; further: potency means the concentration at half of the fitted maximal effect
[13] = qHTS assay for identifying genotoxic compounds that show differential cytotoxicity against isogenic chicken DT40 cell lines with known DNA damage response pathways - Rad54/Ku70 mutant cell line (AID 743015); further: nearly all actives have a fitted effect of over 60% in size
[14] = qHTS assay to identify small molecule antagonists of the androgen receptor (AR) signaling pathway - cell viability counter screen (AID 743033; further: nearly all actives have a fitted effect of over 45% in size)
[15] = biological target: Androgen receptor (Homo sapiens) (UniProt P10275); test: qHTS assay to identify small molecule agonists of the androgen receptor (AR) signaling pathway (AID 743036; active means well fitted activation curve with a large enough effect in the signal ratio in the repeat runs, with a control signal flat, not every such curve was filed as active; the % refers to the signal ratio)
Procedure, shortened: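 AR-UAS-bla HEK293 cells, plated 4 h before dosing, were treated with compound for 16 h at 37C. beta-Lactamase reporter read after 2 h with LiveBLAzer B/G FRET substrate at room temperature.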

[16] = biological target: Androgen receptor (Homo sapiens) (UniProt P10275); test: qHTS assay to identify small molecule agonists of the androgen receptor (AR) signaling pathway using the MDA cell line (AID 743040; further: nearly all actives have a fitted effect of over 20% in size)
Procedure, shortened: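 MDA-kb2 breast carcinoma cells stably carrying an MMTV-driven luciferase reporter (AR- and GR-responsive) were seeded and held 5 h at 37C, 0% CO2, then exposed to compounds in DMSO for 16 h. Luminescence was read 30 min after ONE-Glo addition.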

[17] = qHTS assay to identify small molecule antagonists of the androgen receptor (AR) signaling pathway using the MDA cell line - cell viability counter screen (AID 743041; further: nearly all actives have a fitted effect of over 45% in size; further: potency means the concentration at half of the fitted maximal effect)
Procedure, shortened: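 MDA-kb2 AR-luc human breast carcinoma cells (MMTV-luciferase, AR/GR responsive) were treated with compounds plus R1881 agonist for 16 h at 37 °C. Viability was read as CellTiter-Fluor fluorescence in the same wells as the reporter assay.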

[18] = biological target: Androgen receptor (Homo sapiens) (UniProt P10275); test: qHTS assay to identify small molecule antagonists of the androgen receptor (AR) signaling pathway using the MDA cell line (AID 743042; further: nearly all actives have a fitted effect of over 55% in size)
Procedure, shortened: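 MDA-kb2 cells (human breast carcinoma, stably carrying an MMTV-luciferase reporter responsive to AR and GR) were plated at 3,000 cells/well and preincubated 5 hr at 37C, then given compound plus R1881 agonist for 16 h. ONE-Glo luminescence was read.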

[19] = qHTS assay to test for compound auto fluorescence at 460 nm (blue) in HepG2 cells (AID 720687)
Procedure, shortened: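 Cells (2,000/well in MEM with 10% FBS) attached overnight at 37 C, then were exposed to compound or DMSO for 1 hr at 37 C, 5% CO2. Fluorescence read at Ex/Em 405/460 nm, expressed as triamterene-equivalent signal.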

[20] = biological target: Androgen receptor (Homo sapiens) (UniProt P10275); test: qHTS assay to identify small molecule antagonists of the androgen receptor (AR) signaling pathway (AID 743035; active means well fitted inhibition curve with a large enough effect in the signal ratio in the repeat runs, not every such curve was filed as active; the % refers to the signal ratio)
Procedure, shortened: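 HEK293 cells stably carrying a UAS-driven beta-lactamase reporter (AR-UAS-bla GripTite) were plated for 4 h at 37C, then given compound and the agonist R1881 and incubated 16 h. Reporter activity was read by LiveBLAzer B/G FRET fluorescence after 2 h at room temperature.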
On the % scale 0 is the no-effect control and ±100 the full control effect.

Androgen receptor (Homo sapiens), sequence (P10275 whole entry, looked up): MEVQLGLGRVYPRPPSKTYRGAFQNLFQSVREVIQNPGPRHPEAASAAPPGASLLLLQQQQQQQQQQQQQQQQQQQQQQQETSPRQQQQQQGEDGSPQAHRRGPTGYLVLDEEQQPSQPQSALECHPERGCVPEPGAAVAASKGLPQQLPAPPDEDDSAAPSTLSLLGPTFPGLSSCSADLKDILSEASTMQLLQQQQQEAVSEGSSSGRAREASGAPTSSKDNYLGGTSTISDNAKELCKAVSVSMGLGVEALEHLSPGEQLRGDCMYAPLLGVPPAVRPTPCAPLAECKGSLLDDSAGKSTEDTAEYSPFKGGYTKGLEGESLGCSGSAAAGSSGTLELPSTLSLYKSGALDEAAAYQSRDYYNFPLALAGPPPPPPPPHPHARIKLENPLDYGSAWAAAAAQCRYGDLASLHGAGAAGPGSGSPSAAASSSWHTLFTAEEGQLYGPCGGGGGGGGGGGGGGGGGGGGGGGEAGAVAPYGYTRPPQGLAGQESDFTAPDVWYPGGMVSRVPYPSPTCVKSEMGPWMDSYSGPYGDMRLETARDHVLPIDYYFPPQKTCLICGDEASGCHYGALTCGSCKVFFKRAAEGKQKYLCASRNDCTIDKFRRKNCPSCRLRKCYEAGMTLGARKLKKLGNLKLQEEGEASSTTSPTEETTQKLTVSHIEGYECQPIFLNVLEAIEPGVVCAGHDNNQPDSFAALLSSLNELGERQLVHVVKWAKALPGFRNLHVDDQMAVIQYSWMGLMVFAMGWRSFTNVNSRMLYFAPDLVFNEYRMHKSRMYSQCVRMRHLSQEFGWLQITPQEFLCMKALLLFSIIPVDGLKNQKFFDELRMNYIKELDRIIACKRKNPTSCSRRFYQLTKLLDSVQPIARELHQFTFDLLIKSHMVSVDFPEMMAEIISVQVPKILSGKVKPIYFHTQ
Glucocorticoid receptor (Homo sapiens), sequence (P04150 whole entry, looked up): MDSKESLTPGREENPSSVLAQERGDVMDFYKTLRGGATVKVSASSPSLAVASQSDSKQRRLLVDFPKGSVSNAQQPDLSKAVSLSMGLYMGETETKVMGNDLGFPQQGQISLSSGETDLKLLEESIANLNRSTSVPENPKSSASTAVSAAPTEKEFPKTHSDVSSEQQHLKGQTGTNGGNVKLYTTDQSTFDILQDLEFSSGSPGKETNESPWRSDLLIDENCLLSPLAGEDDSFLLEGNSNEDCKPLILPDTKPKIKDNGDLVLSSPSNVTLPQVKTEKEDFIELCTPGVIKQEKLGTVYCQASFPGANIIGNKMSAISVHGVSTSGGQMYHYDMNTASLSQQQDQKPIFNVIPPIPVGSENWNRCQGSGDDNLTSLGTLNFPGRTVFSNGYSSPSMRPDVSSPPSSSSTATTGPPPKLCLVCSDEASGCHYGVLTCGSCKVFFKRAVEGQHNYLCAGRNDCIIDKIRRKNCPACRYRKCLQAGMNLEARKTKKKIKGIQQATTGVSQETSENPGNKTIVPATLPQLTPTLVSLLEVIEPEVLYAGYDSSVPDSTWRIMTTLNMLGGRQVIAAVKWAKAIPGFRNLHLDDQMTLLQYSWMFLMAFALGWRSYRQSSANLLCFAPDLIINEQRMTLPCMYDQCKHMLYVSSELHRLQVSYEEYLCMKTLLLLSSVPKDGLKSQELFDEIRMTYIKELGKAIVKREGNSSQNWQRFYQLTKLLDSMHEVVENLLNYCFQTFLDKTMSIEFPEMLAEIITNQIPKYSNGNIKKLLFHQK

COc1ccc(CCO)cc1
inactive: outcome [1] | outcome [2] | outcome [3] | outcome [4] | outcome [5] | outcome [6] | outcome [7] | Potency [8] | outcome [9] | outcome [10] | Potency [11] | Potency [12] | Potency [13] | outcome [14] | outcome [15] | Potency [16] | Potency [17] | outcome [18]

CCc1occc(=O)c1O
inactive: outcome [1] | outcome [2] | outcome [3] | outcome [4] | outcome [5] | outcome [6] | outcome [7] | Potency [8] | outcome [10] | Potency [11] | Potency [12] | Potency [13] | outcome [14] | Potency [17]

CCC(=O)CC
inactive: outcome [1] | outcome [2] | outcome [3] | outcome [4] | outcome [5] | outcome [6] | outcome [7] | Potency [8] | outcome [9] | outcome [10] | Potency [11] | Potency [13] | outcome [14] | Potency [17]

CO[Si](CCCn1c(=O)n(CCC[Si](OC)(OC)OC)c(=O)n(CCC[Si](OC)(OC)OC)c1=O)(OC)OC
inactive: outcome [1] | outcome [2] | outcome [3] | outcome [4] | outcome [5] | outcome [6] | outcome [7] | outcome [19] | outcome [10] | Potency [11] | Potency [12] | outcome [14] | Potency [17]

CCCCOCC(C)O (stereo not drawn)
inactive: outcome [1] | outcome [2] | outcome [3] | outcome [4] | outcome [5] | outcome [6] | outcome [7] | Potency [8] | outcome [9] | outcome [10] | Potency [11] | Potency [13] | outcome [14] | Potency [17]

O=C(NCN1CCOCC1)c1cnccn1
inactive: outcome [1] | outcome [2] | outcome [3] | outcome [4] | outcome [5] | outcome [6] | outcome [7] | Potency [8] | outcome [9] | Potency [11] | Potency [12] | Potency [13] | outcome [14] | outcome [20] | outcome [15] | Potency [16] | Potency [17] | outcome [18]

CC(C)COC(=O)c1ccccc1
inactive: outcome [1] | outcome [2] | outcome [3] | outcome [4] | outcome [5] | outcome [6] | outcome [7] | Potency [8] | outcome [9] | outcome [10] | Potency [11] | outcome [14] | outcome [20] | Potency [16] | Potency [17] | outcome [18]

CCCCCCC1(C)CCC(=O)O1 (stereo not drawn)
inactive: outcome [1] | outcome [2] | outcome [3] | outcome [4] | outcome [5] | outcome [6] | outcome [7] | outcome [19] | outcome [10] | Potency [12] | Potency [13] | outcome [14] | Potency [17]

CCCC(=O)OCCC(C)CCC=C(C)C (stereo not drawn)
inactive: outcome [1] | outcome [2] | outcome [3] | outcome [4] | outcome [5] | outcome [6] | outcome [7] | outcome [19] | outcome [10] | outcome [14] | Potency [17]

CC(C)(CO)C(O)C(=O)NCCCO (stereo not drawn)
inactive: outcome [1] | outcome [2] | outcome [3] | outcome [4] | outcome [5] | outcome [6] | outcome [7] | outcome [19] | outcome [10] | Potency [11] | Potency [13] | outcome [14] | Potency [17]

CC(C)C1OCCN1CCOC(=O)NCCCCCCNC(=O)OCCN1CCOC1C(C)C (stereo not drawn)
inactive: outcome [1] | outcome [2] | outcome [3] | outcome [4] | outcome [5] | outcome [6] | outcome [7] | Potency [8] | outcome [9] | outcome [10] | Potency [11] | Potency [13] | outcome [20] | outcome [15] | Potency [16] | Potency [17] | outcome [18]

CCNC(=O)NCc1cccc(Cl)c1
inactive: outcome [1] | outcome [2] | outcome [3] | outcome [4] | outcome [5] | outcome [6] | outcome [7] | outcome [19] | outcome [10] | Potency [11] | Potency [12] | Potency [13] | outcome [14] | Potency [17]

O=S(=O)(O)c1ccc2c(N=Nc3ccc(S(=O)(=O)O)c4ccccc34)c(O)c(S(=O)(=O)O)cc2c1
active: Potency [17] 22.1 µM
inactive: outcome [1] | outcome [2] | outcome [3] | outcome [4] | outcome [5] | outcome [6] | outcome [7] | outcome [19] | outcome [10] | Potency [11] | Potency [12] | activity change, negative = cytotoxicity [13] 0.0993% [at 8.55 µM] | outcome [14] | viability change, negative = cytotoxic [17] -3.01% [at 8.47 µM]

O=C(CN1CCNCC1)NC1CCCCC1
inactive: outcome [1] | outcome [2] | outcome [3] | outcome [4] | outcome [5] | outcome [6] | outcome [7] | Potency [8] | outcome [9] | outcome [10] | Potency [11] | Potency [13] | outcome [14] | Potency [17]

CCCCCCCCCCCCCBr
inactive: outcome [1] | outcome [2] | outcome [3] | outcome [4] | outcome [5] | outcome [6] | outcome [7] | outcome [19] | outcome [10] | Potency [13] | outcome [14] | Potency [17]
active: Potency [12] 54.3 µM

c1ccc2c(CC3=NCCN3)cccc2c1
inactive: outcome [1] | outcome [2] | outcome [3] | outcome [4] | outcome [5] | outcome [6] | outcome [7] | outcome [19] | outcome [10] | Potency [11] | Potency [13] | outcome [14] | Potency [17]

Cc1ccc(C)c([N+](=O)[O-])c1
inactive: outcome [1] | outcome [2] | outcome [3] | outcome [4] | outcome [5] | outcome [6] | outcome [7] | Potency [8] | Potency [11] | Potency [12] | Potency [13] | outcome [14] | Potency [17]
